High-throughput results (PubChem)
Sfp PPTase inh: blocks B. subtilis Sfp PPTase activity; Q9F4F7; Biochemical Sfp PPTase activity, qHTS; Potency, µM, for inactives: largest response in the series, negative = inhibition, most hits filed as inhibitors; 310,000 tested, 3.5% active;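 note: the enzyme is Sfp with the accession as filed and its product quenches rhodamine fluorescence; 0% = enzyme reaction without inhibitor and -100% = no enzyme wells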
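Fluorescence-quenching assay: 15 nM Sfp-PPTase preincubated 15 min at room temperature with compound, then 5 uM rhodamine-CoA and 12.5 uM BHQ-2-labelled YbbR peptide added. Fluorescence (ex 525/em 598 nm) read at start and after 30 min; difference gives rate.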
G9a block: inhibitors of human histone lysine methyltransferase G9a | Potency, µM (top dose mostly 102 µM), without a hit: top-dose activity, negative = inhibition, actives largely listed as inhibitors | Q96KQ7 | 350,000 tested, 8.8% active | G9a H3K9 monomethylation, AlphaScreen, 2 h; note: % is set by controls: 0 for no effect and ±100 for the full control effect; nearly all actives have a fitted effect of over 75% in size
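Compounds were preincubated with 20 nM G9a for 15 min, after which biotinylated H3K9 peptide (500 nM) and SAM (20 uM) started a 2 h room-temperature reaction. Monomethylated product was quantified by antibody-based AlphaScreen chemiluminescence.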
HP1b binding inh: inhibitors of HP1-beta chromodomain binding to methylated histone tails. AlphaScreen HP1-beta / biotin-H3K9me3 peptide binding. Potency, µM (titrated, usually from 114 µM), for inactives: top-dose activity change, negative = inhibition, actives largely listed as inhibitors. 390,000 tested, 0.56% active. AID 540317; note: nearly all actives have a fitted effect of over 70% in size
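AlphaScreen: HP1-beta (50 nM) preformed 30 min with biotin-H3(1-18)K9me3 peptide (50 nM) in PBS pH 7.4, 0.01% Tween-20. Compound added for 30 min at RT, then streptavidin donor/nickel chelate acceptor beads (10 ug/mL) for 30 min.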
L3MBTL1 block: L3MBTL1 (human) inhibition; Q9Y468; AlphaScreen L3MBTL1–H3K9me1 peptide binding; Potency, µM (top dose mostly 57.1 µM), for inactives: top-dose activity, negative = inhibition, hits mostly inhibitors; 230,000 tested, 0.66% active; note: % is set by controls: 0 for no effect and ±100 for the full control effect; nearly all actives have a fitted effect of over 60% in size
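L3MBTL1 (50 nM) pre-complexed 30 min with biotinylated H3(1-15)K9me1 peptide (75 nM), then compounds added for 30 min at room temperature; AlphaScreen streptavidin donor/nickel chelate acceptor beads (10 ug/mL final) read after 30 min dark incubation.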
JMJD2A Tudor inh: blocks the human JMJD2A Tudor domain. O75164. AlphaScreen JMJD2A-Tudor / H3K4me3 peptide binding. Potency, µM (top dose mostly 114 µM), inactives show top-dose activity change, negative = inhibition, most hits filed as inhibitors. 390,000 tested, 4.4% active. AID 504339; note: % is set by controls: 0 for no effect and ±100 for the full control effect; nearly all actives have a fitted effect of over 50% in size
BAZ2B block: blocks human BAZ2B. 360,000 tested, 4.4% active. Potency, µM (titrated, usually from 114 µM), for the others: at the top dose activity change, negative = inhibition, actives largely listed as inhibitors. AlphaScreen BAZ2B-H3K14Ac peptide displacement; note: % is set by controls: 0 for no effect and ±100 for the full control effect; nearly all actives have a fitted effect of over 60% in size
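Multi-concentration screen (max 110 uM) measuring displacement of acetylated histone H3 peptide from BAZ2B by AlphaScreen, using 50 nM protein, 50 nM peptide and 10 ug/mL streptavidin donor plus Ni-chelate acceptor beads.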
* = called active by the depositor; ? = inconclusive; . = not tested or not shown; [ ] = remark or other dose. Only some compounds are listed: those with a hit (about 12% of all), similar ones and a draw of the others. Calls come from the whole dose curve; as a rule, active = well fitted curve in the direction sought with a large enough effect; inconclusive = small, poorly fitted or top-dose-only effect, or another doubt; inactive = no such curve, though single readings can be large; an effect the other way counts as inactive or inconclusive. Potency is the fitted concentration of half-maximal effect.

SMILES	Sfp PPTase inh	G9a block	HP1b binding inh	L3MBTL1 block	JMJD2A Tudor inh	BAZ2B block
CC(C)(C)c1ccccc1OCC(=O)NCc1ccccc1	10.1%	-4.9%[0.501 µM]	39.9%	-0.7%[2.29 µM]	2.7%	8.6%
CC(C)=N/N=c1\scc(C)n1Cc1ccco1	11.8%	-49.4%	-6.4%	-14.6%	-29.8%	-38.8%
Cc1ccc(NC(=O)CSc2nnc(-c3cnccn3)n2Cc2ccco2)cc1	20µM*	-31.7%[12.7 µM]	13.0%	.	-10.4%	?
CCOC(=O)/C=C/C(=O)Nc1ccc(S(=O)(=O)Nc2cc(C)on2)cc1	15.5%	50.1µM*	7.4%	.	-6.2%	-18.9%
O=C(Cc1ccc(S(=O)(=O)N2CCOCC2)s1)NCC1CCCCC1	15.7%	-22.8%	-9.2%	.	-22.6%	?
COc1ccc(-c2noc(CN3CCN(c4ccccc4OC)CC3)n2)cc1OC	.	-40.8%[59 µM]	14.0%	.	-21.5%	-33.9%
COc1cccc([C@@H]2Oc3ccc(OC)cc3C[C@H]2OC(=O)Nc2ccc(OC(F)F)cc2)c1	-0.3%	.	.	.	.	.
Cc1ccc2[nH]c(=O)c(C(c3nnnn3CC3CCCO3)N3CCOCC3)cc2c1 (stereo not drawn)	-8.6%	5.8%[59 µM]	20.6%	1.2%	-5.2%	19.4%
C[C@@H]1COC(=O)[C@H](CC(=O)OC(C)(C)C)C/C=C\C[C@@H](CC(=O)N[C@H](CO)Cc2ccccc2)C(=O)N1	.	.	29.3%	5.5%	-15.8%	.
Cc1ccc2oc(C(=O)N(Cc3ccc(N(C)C)cc3)CC3CCCO3)c(C)c2c1 (stereo not drawn)	-9.9%	28.2µM*	?	.	50.1µM*	11.2µM*
COC(=O)NC(/C(C(=O)OC)=C(\C)NCc1ccccc1)c1ccco1 (stereo not drawn)	4.9%	.	.	.	.	.
O=C(c1cccc(Oc2c(Cl)cccc2[N+](=O)[O-])c1)N1CCOCC1	12.9%	14.3%	-5.0%	.	-11.7%	-19.1%
Cc1cc2c(cc1S(=O)(=O)NCc1ccc(F)cc1)n(C)c(=O)c(=O)n2C	.	-5.7%[59 µM]	22.5%	.	-7.9%	0.2%
CC(=O)c1cccc(NC(=O)CN2C(=S)NC(C)(C)CC2C)c1 (stereo not drawn)	-35.7%	31.6µM*	6.3%	16.5%	12.0%	-18.5%
Cc1ccc(C(=O)N(CCCN(C)C)c2nc3ccc(Cl)cc3s2)cc1C	56.2µM*	70.8µM*	-10.8%	.	?	.
COc1ccc(-n2c(=O)c(C)nc3cnc(N4CCNCC4)nc32)cc1	14.3%	-4.0%[12.7 µM]	.	.	.	.
CCOC(=O)c1sc2nc(N3CCOCC3)c3c(c2c1N)CC(C)(C)N(C)C3	11.3%	?	19.7%	-1.8%	-22.0%	4.9%
CCOC(=O)CNC(=O)Nc1cc(C(=O)NCc2ccc(C(C)C)cc2)ccc1N1CCCC1	.	10.6%[59 µM]	18.9%	.	-15.6%	-15.5%
O=C(/C=C/Nc1ccc(F)cc1)c1cccs1	.	.	33.6%	.	0.0%	.
Oc1ccccc1CNc1ccc2c(c1)OCCO2	-8.2%	?	3.8%	-27.5%	-34.7%	?
c1csc(CNc2ccc3c(c2)OCCO3)c1	-5.6%	3.55µM*	3.2%	-3.3%	?	50.1µM*
CC1=C(C#N)C(=O)N(C2CCS(=O)(=O)C2)C(=O)/C1=C\c1ccco1 (stereo not drawn)	44.7µM*	5.01µM*	.	.	.	7.08µM*
COc1ccc(CNC(=O)C2CCN(S(=O)(=O)c3ccc4c(ccn4C)c3)CC2)cc1	.	-2.3%[59 µM]	56.3%	.	-9.6%	2.7%
Cc1ccc(C2/C(=C(\O)c3ccc4c(c3)OCCO4)C(=O)C(=O)N2CCCN(C)C)o1 (stereo not drawn)	-9.7%	44.7µM*	.	-1.1%	.	-33.4%
CC1Nc2ncnc(N3CCN(c4ccccn4)CC3)c2N(Cc2ccccc2)C1=O (stereo not drawn)	.	-50.5%[12.7 µM]	31.6%	-4.2%	-30.8%	-37.3%
SMILES	Sfp PPTase inh	G9a block	HP1b binding inh	L3MBTL1 block	JMJD2A Tudor inh	BAZ2B block
Cc1[nH]nc2c1C(c1ccc(-c3ccc(Cl)cc3)o1)C(C#N)=C(N)O2 (stereo not drawn)	-18.4%	79.4µM*	-25.9%	-5.0%	?	39.8µM*
COc1ccc2nc(NC(=O)CSc3nc(SC)ns3)sc2c1	-27.3%	20µM*	16.6%	3.4%	-8.0%	-9.0%
S=C1NC(c2ccccc2)=CC(c2ccccc2)N1 (stereo not drawn)	2.8%	31.6µM*	18.2%	-3.9%	-28.5%	?
COc1ccc(/C(C)=N/NC(=S)Nc2cc(C)ccc2C)cc1	-13.9%	35.5µM*	-20.9%	-11.5%	?	?
CC(C)c1ccc(Nc2nc3c(S(=O)(=O)c4ccc(Br)cc4)nnn3c3ccsc23)cc1	.	-18.6%[59 µM]	20.5%	.	-17.6%	-12.8%
O=C1C(=O)N(CCCN2CCOCC2)C(c2ccc([N+](=O)[O-])cc2)/C1=C(/O)c1ccc2c(c1)OCO2 (stereo not drawn)	-19.9%	50.1µM*	30.1%	.	-14.5%	-20.9%
COc1ccccc1NC(=O)CN1C(=O)CCSc2ccccc21	.	9.0%[59 µM]	25.2%	.	-1.8%	4.3%
Oc1ccccc1C=NNC(=S)Nc1ccc(F)cc1	.	.	16.7%	.	56.2µM*	.
Cc1c(CCOC(=O)CC23CC4CC(CC(C4)C2)C3)sc[n+]1CC(=O)c1ccccc1	79.4µM*	.	14.2%	4.7%	-31.5%	-14.9%
COc1cccc(-c2cncnc2Nc2ccccc2)c1	14.2%	11.4%[0.501 µM]	.	.	.	.
CCN(CC)Cc1cc(NC2=NS(=O)(=O)c3ccccc32)ccc1OC(=O)c1ccccc1	6.8%	79.4µM*	42.8%	3.7%	-10.4%	-7.3%
